From ChEMBL document CHEMBL3988442, “University of Dundee, Small-Polar-MMV Screening Library” (2021)
About 1,200 (3.2%) of roughly 38,000 compounds showed an effect of 50% or more. The median lay at about -58%. This excerpt belongs to a sample that is enriched for strong results.

These compounds were tested on Plasmodium falciparum (assay: Calibr Malaria Delayed Death Assay SOP). Conditions: concentration 4.99e-06 (unit not given; other assays of the set use mol/L).
Type: functional, organism-based
Set-up: scale not given: in the data most compounds retested in dose-response had high values
In the case of `COCC(O)CN(C)c1ccnc2ccc(Cl)cc12` (stereo not drawn), the “Percent Effect” value is reported as -46.57%. With `Cc1cccc(-c2nc(N)nc3c2CN(C(=O)c2ccncn2)C3C)c1` (stereo not drawn) the “Percent Effect” value was -72.66%. In the case of `CS(=O)(=O)N1CCO[C@@H]2CN(C(=O)C3CCOC3)CC[C@@H]2C1` (stereo partly drawn), the “Percent Effect” value is reported as -33.97%. With `CC(C)c1ccc(NS(=O)(=O)CC2=NC(=O)n3cccc3C2=O)cc1` the “Percent Effect” value was -194.3%. For `Cc1cc(C)cc(OCCN(C)C(=O)NC(C)c2nncn2C)c1` (stereo not drawn), the “Percent Effect” value was -106.2%. For `COc1ccccc1N1CCC(N2CCOCC(CO)C2)CC1` (stereo not drawn), the “Percent Effect” value was 27.34%. With `CCN(CC)C(=O)C1CCN(c2ccc(Cl)cc2C#N)CC1` the “Percent Effect” value was -152.7%. For `Cc1ccc(N2CCCC(NCc3cnc(C)s3)C2)nn1` (stereo not drawn), the “Percent Effect” value was -130.3%. For `CCc1ccccc1OCCN(C)C(=O)CN1CCCC1`, the “Percent Effect” value was 75.23%. In the case of `C[C@]1(O)CCN(Cc2c[nH]cn2)C[C@@H]1Oc1cccc(F)c1`, the “Percent Effect” value is reported as -164.2%. With `O[C@H]1[C@H](n2cc(-c3cccnc3)nn2)c2ccccc2C12CCNCC2` the “Percent Effect” value was -21.88%. In the case of `Cc1csc(N2CCCN(C(=O)Cc3ccc(C)s3)CC2)n1`, the “Percent Effect” value is reported as -98.4%. `Cc1cnn(C2CN(CC(=O)NCCc3cccs3)C2)c1` was tested, and the “Percent Effect” value was -35.32%. `CCN(CC)C(=O)c1ccc(-n2ncc(C#N)c2N)cc1` was tested, and the “Percent Effect” value was -24.17%. In the case of `CCN(C)C(=O)Nc1cc(F)c(OC)cc1F`, the “Percent Effect” value is reported as -13.37%. For `Cc1cc(N2CCC(c3ncc[nH]3)CC2)nc(N)n1`, the “Percent Effect” value was -29.26%. For `COc1cccc(CNCc2c(C)nc3sc(C)cn23)c1OC`, the “Percent Effect” value was 20.21%. For `O=C(Nc1c(N2CCCC2)cccc1N1CCCC1)c1ccccn1`, the “Percent Effect” value was -13.71%. For `COc1ccc(N2CCN(Cc3noc(CC(C)C)n3)C(C)C2=O)cc1` (stereo not drawn), the “Percent Effect” value was -89.75%. For `CN(Cc1ccco1)C[C@H]1OC[C@@H]2CCN(Cc3cccnc3)C[C@@H]21.O=C(O)C(F)(F)F.O=C(O)C(F)(F)F.O=C(O)C(F)(F)F`, the “Percent Effect” value was -41.37%. `CC(=O)N1CCC(=O)N(C2CCCC2)Cc2ccccc21` was tested, and the “Percent Effect” value was -73.21%. For `COCCC1(CNC(=O)Nc2ccnc(C)c2)CCCC1`, the “Percent Effect” value was 72.21%. For `CN1CCCC(CNS(=O)(=O)N2CCc3ccccc3C2)C1` (stereo not drawn), the “Percent Effect” value was 77.6%. With `O=C1NCc2ccc(NC(=O)C3CCCN3c3nccs3)cc21` (stereo not drawn) the “Percent Effect” value was -60.91%. `COc1ccc(-c2nonc2N)cc1` was tested, and the “Percent Effect” value was -30.35%. With `CC(=O)N1CCc2[nH]c(=O)ccc2C1` the “Percent Effect” value was -39.7%. For `O=c1cc(Cn2ccnc2)nc2n1CCCN(Cc1cccs1)C2`, the “Percent Effect” value was -55.92%. With `O=C(O)C(F)(F)F.O=S(=O)(C1CC1)N1CCC2(CCCN(c3ncccn3)C2)C1` (stereo not drawn) the “Percent Effect” value was -10.57%. For `COCCCn1c(CN2CCCCO2)cnc1S(=O)(=O)C1CCCC1`, the “Percent Effect” value was -131.1%. With `CN(C)CCN1CCC(NC2CSCCc3ccccc32)CC1` (stereo not drawn) the “Percent Effect” value was 75.4%. With `CN1C(=O)C(c2cccnc2)CC12CCN(Cc1nccs1)CC2` (stereo not drawn) the “Percent Effect” value was -72.15%. With `Cc1sc2nc(C(F)(F)F)nc(N3CCC(NS(C)(=O)=O)CC3)c2c1C` the “Percent Effect” value was 27.92%. In the case of `O=C(c1ccoc1)N1CC[C@H]2C[C@@H](c3nnc(C4CC4)o3)O[C@@H]2C1`, the “Percent Effect” value is reported as -57.61%. `Cc1cc(SCC(N)=O)nc(-c2ccc(F)cc2)n1` was tested, and the “Percent Effect” value was 0.2782%. In the case of `COc1ccc(CN2CC[C@@H](O)[C@@H]2Cc2ccccc2)cc1.O=C(O)C(F)(F)F`, the “Percent Effect” value is reported as 80.27%. For `CC(C)[C@H](N)C(=O)N1CCSc2ccccc2C1.Cl`, the “Percent Effect” value was 73.25%. `COc1cc(N2C[C@H]3CCC[C@@H](CN4CCOCC4)[C@H]3C2)ncn1.O=C(O)C(F)(F)F` was tested, and the “Percent Effect” value was -88.21%. `O=C(O)C(F)(F)F.O=C(O)c1cc(NS(=O)(=O)c2ccc(Cl)s2)ccc1N1CCOCC1` was tested, and the “Percent Effect” value was -83.84%. In the case of `O=C(NC1CCCCC1)c1cc(Br)cnc1N1CCCCC1`, the “Percent Effect” value is reported as -52.51%. With `c1cc(CNCC2CNc3ccnn3C2)cc(N2CCOCC2)n1` (stereo not drawn) the “Percent Effect” value was -156.8%. `COc1ccc(CN2CC[C@H](c3nnc(-c4ccco4)o3)C2)cc1` was tested, and the “Percent Effect” value was -19.38%. In the case of `O=C(Nc1cccnc1)C1Cc2nc(-c3ccsc3)sc2N1CC1CC1.O=C(O)C(F)(F)F` (stereo not drawn), the “Percent Effect” value is reported as -160.3%. With `O=S1(=O)CCC(S(=O)(=O)c2cccc(S(=O)(=O)N3CCCCCC3)c2)C1` (stereo not drawn) the “Percent Effect” value was -52.35%. `CCCc1nc2c(c(C)c(C)n2Cc2ccccn2)c(N)c1CC` was tested, and the “Percent Effect” value was 58.37%. In the case of `COc1cccc(CN(C)Cc2cc(C#N)ccc2F)c1OC`, the “Percent Effect” value is reported as -37.67%. With `COCCNC(=O)N1CCSC2(CCCCC2)C1` the “Percent Effect” value was -161%. In the case of `CNCC[C@H]1CC(C)(C)Oc2ccc(OC)cc21`, the “Percent Effect” value is reported as 72.51%. `Cc1nc(C2CCCN2C(=O)CCOCc2ccccc2)no1` (stereo not drawn) was tested, and the “Percent Effect” value was -117.2%. In the case of `Cc1cn2c(n1)C(CNCC1=Cc3cc(Cl)ccc3OC1)CCC2` (stereo not drawn), the “Percent Effect” value is reported as 87.8%. With `O=C(NC[C@@H]1CCCO1)c1cccnc1N1CCCC1c1ccccn1` (stereo partly drawn) the “Percent Effect” value was -159.2%. With `OC(COc1ccccc1)CN1CCN(c2nccs2)CC1` (stereo not drawn) the “Percent Effect” value was -10.76%. For `COc1ccc(CN(C)CCS(=O)(=O)c2ccc(Cl)cc2)cc1OC`, the “Percent Effect” value was -60.68%. `Cc1ncc(CN2CCCC(c3cc(C(N)=O)[nH]n3)C2)s1` (stereo not drawn) was tested, and the “Percent Effect” value was -114.1%. `Cc1ccc(OCCC(=O)N2CCOCC2c2ncon2)cc1C` (stereo not drawn) was tested, and the “Percent Effect” value was -113.3%. `CCC1C(=O)NCCN1c1ccnc(C(C)(C)C)n1` (stereo not drawn) was tested, and the “Percent Effect” value was -75.62%. For `CCc1c(C)sc2c1c(N)nc(=O)n2CCN(C)C`, the “Percent Effect” value was 14.15%. For `CCc1[nH]c2c(CNc3cncc(C(=O)N(C)C)n3)cc(F)cc2c1C`, the “Percent Effect” value was -100.3%. With `COCc1cc(N2CCOC(c3ccc(Cl)cc3)C2)ncn1` (stereo not drawn) the “Percent Effect” value was 9.167%. `COc1cccc(S(=O)(=O)N2C[C@@H](N(C)C)[C@H](C(C)C)C2)c1` was tested, and the “Percent Effect” value was 72.07%. `Cc1ccsc1C(=O)N1CCC2(CC1)C(=O)N(C)CCN2CC1CC1.O=C(O)C(F)(F)F` was tested, and the “Percent Effect” value was -41.45%. For `COc1ccc(CN2CCOC[C@H](Oc3cccnc3)C2)cc1`, the “Percent Effect” value was -114.4%. For `CCN(Cc1ccncc1)C(=O)CCn1c(C)cc2ccccc21`, the “Percent Effect” value was 55.24%. In the case of `Fc1ccc(CN2CCC3(CC2)CN(c2ccccn2)CCO3)cc1.O=C(O)C(F)(F)F.O=C(O)C(F)(F)F`, the “Percent Effect” value is reported as 46.67%. For `CC1CN(C(=O)Nc2cc(C(F)(F)F)c[nH]c2=O)CC(C)(C)O1` (stereo not drawn), the “Percent Effect” value was -36.51%. In the case of `COc1ccc(C(C)NCc2cccs2)cc1Cn1cccn1` (stereo not drawn), the “Percent Effect” value is reported as 28.81%. In the case of `Fc1cccnc1Oc1cc(F)c(CN2CCCC2)c(F)c1`, the “Percent Effect” value is reported as 13.36%. With `CCC(CNC(=O)COC)Oc1cccc(F)c1` (stereo not drawn) the “Percent Effect” value was -58.01%. `Cn1cc(CN2CCCC23CCN(C(=O)c2ccsc2)CC3)cn1.O=C(O)C(F)(F)F` was tested, and the “Percent Effect” value was -0.2713%.
